# Assay results taken from article PMC7819943, “Rice protein-binding microarrays: a tool to detect cis-acting elements near promoter regions in rice”.
# Over roughly 39,000 sequences, “fluorescence intensity (a.u.)” has its median near 4,300; the highest 2% begin near 39,000. Only a selection was taken, and the highest values are over-represented in it overall.
# Molecular target: T1, OsSMF1 (Oryza sativa, UniProt Q6ZLB0 1-436)
# T1 sequence: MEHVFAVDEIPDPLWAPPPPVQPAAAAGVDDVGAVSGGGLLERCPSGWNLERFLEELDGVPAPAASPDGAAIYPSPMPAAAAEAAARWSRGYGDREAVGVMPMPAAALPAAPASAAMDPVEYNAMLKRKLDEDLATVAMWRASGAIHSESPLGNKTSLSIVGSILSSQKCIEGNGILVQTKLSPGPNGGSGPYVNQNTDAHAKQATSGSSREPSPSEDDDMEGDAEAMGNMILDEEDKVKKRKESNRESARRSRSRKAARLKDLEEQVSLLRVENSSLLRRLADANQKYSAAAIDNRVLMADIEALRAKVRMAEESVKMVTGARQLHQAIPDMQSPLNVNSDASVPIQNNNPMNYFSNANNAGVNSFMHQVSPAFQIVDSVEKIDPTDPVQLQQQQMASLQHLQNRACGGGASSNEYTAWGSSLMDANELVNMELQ
# Experiment: protein-binding microarray (RPBM); PBS, 2% BSA, 51.3 ng/ul salmon testes DNA, 50 uM zinc acetate, 200 nM TF, 25 C, 1 h; high values mean tight binding
# Conditions: protein: recombinant; tags: N-terminal polyhistidine and DsRed monomer fusion (pET32a); chain copies: 2; label: CyDye5-dUTP incorporated in the synthesized complementary strand; 3' TTTTT single-stranded linker to array surface; dsDNA, one strand shown
# Summary of the method: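 In PBS with 2% BSA, salmon testes DNA and 50 µM zinc acetate, 200 nM protein was incubated on a custom Agilent array at 25 °C for 1 h and then washed off. The array had been made double-stranded by primer extension with Cy5-dUTP and blocked with 2% BSA. The proteins were transcription factors fused N-terminally to polyhistidine and DsRed, expressed in E. coli BL21-CodonPlus and purified on Ni–NTA. The binding signal is per-feature fluorescence intensity (arbitrary units) from an Axon 4000B scanner.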
row,Sequence,binding signal
1,TCGTCGCACGACCAGACCAGCAGCACCAACTCCCTTTCTGCGGAGTCACCTAGTGCAG,3160 fluorescence intensity (a.u.)
2,GTGCATAAATTTATTAAAATAGAAAATTAATGCAGTGCCACGGAGTCACCTAGTGCAG,4660 fluorescence intensity (a.u.)
3,GATTCGCGTCCTCCGTTTGCTTCGCTTCTTCTTCTAGAACCGGAGTCACCTAGTGCAG,3490 fluorescence intensity (a.u.)
4,TTCTCCGGCCGCCGCCGCCATCGCCGCCGGCCGTAGCATGCGGAGTCACCTAGTGCAG,56000 fluorescence intensity (a.u.)
5,CCTTCCACATATGCTCATTCGAAAGTAACAAATTCACTCGCGGAGTCACCTAGTGCAG,3190 fluorescence intensity (a.u.)
6,TTCTTTCATCAATTACTAGGCCTAGATGGGTAATTTTGGTCGGAGTCACCTAGTGCAG,3200 fluorescence intensity (a.u.)
7,AATGCTAAGGGACAACGTCAGCGGGTTAGTGCAAGGTAAGCGGAGTCACCTAGTGCAG,6630 fluorescence intensity (a.u.)
8,TTATCTCCAATTTAAGCAACCAGAGGAATATATATGCTTGCGGAGTCACCTAGTGCAG,53500 fluorescence intensity (a.u.)
9,TTAGCTTCACAGTTCACTGTAGCGTCTAGAAGAGGAACAGCGGAGTCACCTAGTGCAG,63300 fluorescence intensity (a.u.)
10,CAATCCCCTAGCCTCGCCACCCGCCACGTGTCGTCCCGCGCGGAGTCACCTAGTGCAG,13500 fluorescence intensity (a.u.)
11,TTTGGCATACCTGGAGCAGATCAGGCAGCACATGGCGAGGCGGAGTCACCTAGTGCAG,25600 fluorescence intensity (a.u.)
12,CTGCGCCATCCACGCCAAGCGCGTCACCATCATGCCCAAGCGGAGTCACCTAGTGCAG,6140 fluorescence intensity (a.u.)
13,AACGTGAACTAAACACATGTCGAAATGCAATCAAAATACCCGGAGTCACCTAGTGCAG,42000 fluorescence intensity (a.u.)
14,AGGAAAGGTTAATTACGTACGTACACGGGAAGGAGTAACCCGGAGTCACCTAGTGCAG,3340 fluorescence intensity (a.u.)
15,ATCTTGCCGAAGTTGTTGGTGACGAAGTCGAGGCTGCCGACGGAGTCACCTAGTGCAG,3180 fluorescence intensity (a.u.)
16,TTTACATGTGTAGATCTAATGATGTGTTAATGCTAGTATACGGAGTCACCTAGTGCAG,4500 fluorescence intensity (a.u.)
17,CTATACTATTAATATATGGTCTCATCTGTCATACATATATCGGAGTCACCTAGTGCAG,3830 fluorescence intensity (a.u.)
18,TGTTAGTTTTGCATGCACAGAGATGATTAGGCAGTAGCAACGGAGTCACCTAGTGCAG,3940 fluorescence intensity (a.u.)
19,GCTCTCGCTGACGCTGCCGCTCCGCCTGCCTCCGCCCGCGCGGAGTCACCTAGTGCAG,3900 fluorescence intensity (a.u.)
20,CTCATAGTCATAGTTACTGATTTGTTTGCTCATAGTCATACGGAGTCACCTAGTGCAG,22700 fluorescence intensity (a.u.)
21,CAGCTACAGGACGGCAGTACCCAGTACACGCACGCGTACCCGGAGTCACCTAGTGCAG,3640 fluorescence intensity (a.u.)
22,CGCATCGCATCTATGACTGGAGAGTGTATCTTTGCTTGCACGGAGTCACCTAGTGCAG,3180 fluorescence intensity (a.u.)

row,Sequence,binding signal
1,CAACCAATCAATCACATACGTGGACAACTGCAGAAAATGCCGGAGTCACCTAGTGCAG,5610 fluorescence intensity (a.u.)
2,TGCTGCTCTTGACACCACGTCGTTGCTGCCCTGCTTCCACCGGAGTCACCTAGTGCAG,3810 fluorescence intensity (a.u.)
3,TTCTTCCCTTCACATAGGAATTGGATGATGTGGAGACTTTCGGAGTCACCTAGTGCAG,7630 fluorescence intensity (a.u.)
4,ATTTGATAAATGGGATGCCACGTGTACACCACGTCAACAGCGGAGTCACCTAGTGCAG,31000 fluorescence intensity (a.u.)
5,ACTATTGTTTGGTAGTAAAATTGATAATTAAATGACTATACGGAGTCACCTAGTGCAG,40900 fluorescence intensity (a.u.)
6,ATATTCTGATATGTCAATATTATTGTGTATGATTGATTGTCGGAGTCACCTAGTGCAG,46700 fluorescence intensity (a.u.)
7,TGTTCCACTGTTGTGTGTGTGGCATTCTTGTACTGCATTTCGGAGTCACCTAGTGCAG,3360 fluorescence intensity (a.u.)
8,GGTGCCCTAATAAGTACGGTGGTTGAACATTACACAATTCCGGAGTCACCTAGTGCAG,3770 fluorescence intensity (a.u.)
9,TCTTTTGGTTTACAACACTTTGTATGCTAGCATTATTTTGCGGAGTCACCTAGTGCAG,3420 fluorescence intensity (a.u.)
10,GGCAATCATCTTGAAGCATATCAACCCAACCTGATGTTGTCGGAGTCACCTAGTGCAG,28100 fluorescence intensity (a.u.)
11,CCGGGCTACCATCGCGGCGACGAAACGTGCATCATCATCCCGGAGTCACCTAGTGCAG,3850 fluorescence intensity (a.u.)
12,ATAACAGCGGGCCTTACGTGTACATGATAGTATATAGTACCGGAGTCACCTAGTGCAG,7000 fluorescence intensity (a.u.)
13,GGCGGCGGGTGGAGGGACGCCCGCTGAATCCGCCACCGGTCGGAGTCACCTAGTGCAG,3170 fluorescence intensity (a.u.)
14,TCTTCTGAATGCTCACAATGACGCCATCCTCATCAGCCGCCGGAGTCACCTAGTGCAG,4480 fluorescence intensity (a.u.)
15,CGTGCGGCGGATCGTGGTGGACGCGAGCGGCGGCGGCGACCGGAGTCACCTAGTGCAG,3440 fluorescence intensity (a.u.)
16,AAAGGACGGACAGTTTCCTGCGCAAATTCCACGTTCCACCCGGAGTCACCTAGTGCAG,3460 fluorescence intensity (a.u.)
17,CTCACTGACGTAGGTTTATTGTACCTATTCTAATTAAGGCCGGAGTCACCTAGTGCAG,39400 fluorescence intensity (a.u.)
18,GTCCAGCCTCCTCCTCCGCTGACCTCCTCGCGGTCTTCTCCGGAGTCACCTAGTGCAG,4520 fluorescence intensity (a.u.)
19,CACTAGCTTGTTATATTTACGTGGCACACTTTGATGAGTACGGAGTCACCTAGTGCAG,11500 fluorescence intensity (a.u.)
20,ACCCCTGCGAATATATAATTTCCCCGCGAGGCCGCGAGCCCGGAGTCACCTAGTGCAG,47700 fluorescence intensity (a.u.)
21,ATGAACATATTTCAATCGTTCAGTACCTTCAAGCCACAGGCGGAGTCACCTAGTGCAG,39800 fluorescence intensity (a.u.)
